Assay [1] has as its target Albumin (Bos taurus) (UniProt P02769). Nature of the assay: compounds binding labelled BSA control protein – biochemical, small-molecule microarray, Alexa647 label, 635/667 nm fluorescence, artefact control for SMM control protein annotation, profiling panel (AID 1118).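 Further: score merges 667 nm emission intensity and signal-to-noise per printed compound spot.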 Conditions: BSA-A647 binding, fluorescence 635 nm, higher = more signal.
The nature of assay [2]: probe aXIP binding to arrayed compounds – biochemical, NeuroSMM set, 635/667 nm fluorescence, primary screen (AID 1119).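 Further: probe is the protein aXip251-270 applied at 1 µg/mL to compound-printed slides; binding of probe to printed compounds measured as 667 nm fluorescence plus signal to noise.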 The settings on record: small-molecule microarray, higher = more signal, called active from +8 up or from −8 down.
A short description of assay [3]: probe aNOTCH3 binding on compound microarray – biochemical, small-molecule microarray, 635/667 nm fluorescence, primary screen (AID 1120).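 Further: probe is a biotin-tagged antibody raised against NOTCH3 rather than NOTCH3 protein; score merges spot fluorescence near 667 nm with spot signal to noise.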 The settings on record: higher = more signal.
Assay [4] in a line: probe aNOTCH2 binding on compound microarray – biochemical, small-molecule microarray, 635/667 nm fluorescence, primary screen (AID 1121).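 Further: score merges feature fluorescence read at 667 nm with its signal to noise.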 The settings on record: higher = more signal.
Assay [5] has as its target Carbonic anhydrase 2 (Homo sapiens) (UniProt P00918). Nature of the assay: compounds binding carbonic anhydrase 2 – biochemical, small-molecule microarray, Alexa647-labelled CAII, profiling panel (AID 1122). Conditions: CAII-A647 binding fluorescence, higher = more signal.
A short description of assay [6]: COS7 lysate on small-molecule microarray, probe aHis, 635 nm (AID 1123).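 Further: z-score combines 667nm fluorescence intensity with signal-to-noise per printed compound spot.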 Conditions: COS7 cell lysate, fluorescence, higher = more signal.
Assay [7] can be described thus: probe aLAP1 signal on lysate-treated microarray – cell lysate, small-molecule microarray, COS7 lysate, primary screen (AID 1124).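 Further: lysate comes from COS7 cells expressing LAP1 and is applied at 0.3 µg/mL; score merges spot fluorescence near 667 nm with signal-to-noise over triplicate slides.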 Conditions: probe aLAP1, fluorescence, higher = more signal.
The test system of assay [8] is Sam68 (KHDRBS1). As to the kind of experiment: compounds binding KHDRBS1 protein – biochemical, small-molecule microarray, 635 nm fluorescence, primary screen (AID 1125).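 Further: score merges 667 nm channel intensity with signal to noise over triplicate slides.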 The settings on record: higher = more signal.
Assay [9] has as its system Chordin-like protein 2 (CHRDL2). As to the kind of experiment: compounds binding chordin-like 2 – biochemical, small-molecule microarray, 635 nm fluorescence, primary screen (AID 1126).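 Further: printed compound slides probed with Chrdl2 protein at 4 µg/mL for 1 h at 4 C; score merges 667 nm emission intensity with signal to noise over three replicate slides.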 Conditions: fluorescence 635 nm, higher = more signal.
Assay [10] addresses Concanavalin-A (Canavalia ensiformis) (UniProt P02866). As to the kind of experiment: compounds binding concanavalin A lectin – biochemical, small-molecule microarray, Alexa647 label, 635 nm, artefact control for SMM control protein annotation, primary screen (AID 1127).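 Further: z combines 667 nm emission intensity with signal-to-noise across three replicate slides.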 Conditions: ConA-A647 binding fluorescence, higher = more signal.
Assay [11] is described as follows: compounds binding Alexa647 anti-His antibody – biochemical, small-molecule microarray, 635 nm fluorescence, artefact control for SMM control protein annotation, primary screen (AID 1128).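 Further: score merges feature fluorescence with signal-to-noise for each printed compound spot.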 Conditions: higher = more signal.
Assay [12] concerns Human papillomavirus type 1a E7 protein (residues 1-88). As to the kind of experiment: HPV1a E7 small-molecule binders, primary screen, biochemical, small-molecule microarray, residues 1-88, 635 nm (AID 1129). Conditions: small-molecule microarray binding, fluorescence 635 nm; higher = more signal.
Assay [13] deals with Focal adhesion kinase 1 (Homo sapiens) (UniProt Q05397). Nature of the assay: PTK2 protein binding on printed compound slides – biochemical, small-molecule microarray, 635/667 nm fluorescence, BSA, DTT, primary screen (AID 1130).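 Further: composite of spot emission at 667 nm and signal to noise over triplicate slides.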 The settings on record: 635 nm fluorescence, higher = more signal.
Focal adhesion kinase 1 (Homo sapiens), sequence (Q05397 whole entry, looked up): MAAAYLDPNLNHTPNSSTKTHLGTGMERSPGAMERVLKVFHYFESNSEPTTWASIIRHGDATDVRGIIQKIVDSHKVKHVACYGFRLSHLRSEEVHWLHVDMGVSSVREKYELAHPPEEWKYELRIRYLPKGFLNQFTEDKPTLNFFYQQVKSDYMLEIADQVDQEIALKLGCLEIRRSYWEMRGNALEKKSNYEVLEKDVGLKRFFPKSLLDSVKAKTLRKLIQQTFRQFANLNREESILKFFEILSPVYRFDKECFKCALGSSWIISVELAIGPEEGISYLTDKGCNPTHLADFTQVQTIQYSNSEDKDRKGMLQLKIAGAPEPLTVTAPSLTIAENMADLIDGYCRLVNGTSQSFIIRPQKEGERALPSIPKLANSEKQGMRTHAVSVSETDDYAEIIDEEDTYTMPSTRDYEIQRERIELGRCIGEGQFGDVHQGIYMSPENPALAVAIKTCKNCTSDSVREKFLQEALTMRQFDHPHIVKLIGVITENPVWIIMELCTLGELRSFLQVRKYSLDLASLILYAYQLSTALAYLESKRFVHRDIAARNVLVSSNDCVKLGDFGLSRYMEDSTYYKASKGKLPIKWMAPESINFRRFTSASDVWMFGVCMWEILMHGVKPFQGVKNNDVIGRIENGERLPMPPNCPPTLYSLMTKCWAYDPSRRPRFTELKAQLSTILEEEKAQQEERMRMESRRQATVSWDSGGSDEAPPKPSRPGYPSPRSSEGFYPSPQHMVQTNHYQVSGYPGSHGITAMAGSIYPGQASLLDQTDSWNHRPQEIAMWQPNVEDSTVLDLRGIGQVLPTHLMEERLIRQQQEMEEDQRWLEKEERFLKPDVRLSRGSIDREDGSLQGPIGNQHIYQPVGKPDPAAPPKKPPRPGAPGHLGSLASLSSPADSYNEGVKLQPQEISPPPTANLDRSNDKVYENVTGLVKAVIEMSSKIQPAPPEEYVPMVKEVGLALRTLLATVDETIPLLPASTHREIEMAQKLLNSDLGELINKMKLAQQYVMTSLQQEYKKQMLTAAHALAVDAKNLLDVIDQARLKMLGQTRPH
The subject of assay [14] is Fibrinogen (Alexa647-labelled). As to the kind of experiment: Alexa647-fibrinogen binding to printed small molecules – biochemical, small-molecule microarray, 635/667 nm fluorescence, artefact control for SMM control-protein annotation, profiling panel (AID 1131).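 Further: z-score merges 667 nm fluorescence with per-spot signal-to-noise over triplicate slides.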 The settings on record: fibrinogen-A647 binding fluorescence, higher = more signal.
Assay [15] has as its target Follistatin (Homo sapiens) (UniProt P19883). As to the kind of experiment: FST protein binding to printed compounds – biochemical, small-molecule microarray, 635/667 nm fluorescence, primary screen (AID 1132). Conditions: 635 nm fluorescence, higher = more signal.
Assay [16] concerns the target Fibroblast growth factor 2 (Homo sapiens) (UniProt P09038). As to the kind of experiment: basic fibroblast growth factor binding to printed compounds – biochemical, small-molecule microarray, 635/667 nm fluorescence, primary screen (AID 1133). Conditions: FGF2, fluorescence 635/667, higher = more signal.
Assay [17] in a line: JC-1 mitochondrial potential readout, lung cancer cells – cell-based, A549, JC-1 fluorescence, basal, 24 h, 100 nL, profiling panel (AID 1138).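 Further: A549 lung adenocarcinoma cells under basal conditions with no added stimulus; test concentration not given here.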 The settings on record: higher = more signal.
For assay [18], the system named is Lefty1. Nature of the assay: Lefty1 protein binding to printed compounds – biochemical, small-molecule microarray, 635/667 nm fluorescence, primary screen (AID 1139). The settings on record: fluorescence 635/667, higher = more signal.
Assay [19] deals with wheat germ agglutinin (Triticum aestivum), Alexa647-labelled. Nature of the assay: Alexa647-WGA lectin binding to printed small molecules – biochemical, small-molecule microarray, 635/667 nm fluorescence, artefact control for SMM control-protein annotation, profiling panel (AID 1140).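 Further: score merges 667 nm feature emission with signal to noise over triplicate slides.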 The settings on record: WGA-A647 binding, 635 nm fluorescence, higher = more signal.
The target of assay [20] is Luciferin 4-monooxygenase (Photinus pyralis) (UniProt P08659). As to the kind of experiment: inhibition of purified Photinus pyralis luciferase – biochemical, luminescence, purified enzyme, 2006 set, primary screen (AID 1141).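 Further: cell-free assay with purified firefly luciferase at 100 ng per well in PBS; test concentration not given here.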 The settings on record: purified firefly luciferase, SteadyGlo luminescence, 30 min; higher = more signal, called active from +8 up or from −8 down.
Luciferin 4-monooxygenase (Photinus pyralis), sequence (P08659 whole entry, looked up): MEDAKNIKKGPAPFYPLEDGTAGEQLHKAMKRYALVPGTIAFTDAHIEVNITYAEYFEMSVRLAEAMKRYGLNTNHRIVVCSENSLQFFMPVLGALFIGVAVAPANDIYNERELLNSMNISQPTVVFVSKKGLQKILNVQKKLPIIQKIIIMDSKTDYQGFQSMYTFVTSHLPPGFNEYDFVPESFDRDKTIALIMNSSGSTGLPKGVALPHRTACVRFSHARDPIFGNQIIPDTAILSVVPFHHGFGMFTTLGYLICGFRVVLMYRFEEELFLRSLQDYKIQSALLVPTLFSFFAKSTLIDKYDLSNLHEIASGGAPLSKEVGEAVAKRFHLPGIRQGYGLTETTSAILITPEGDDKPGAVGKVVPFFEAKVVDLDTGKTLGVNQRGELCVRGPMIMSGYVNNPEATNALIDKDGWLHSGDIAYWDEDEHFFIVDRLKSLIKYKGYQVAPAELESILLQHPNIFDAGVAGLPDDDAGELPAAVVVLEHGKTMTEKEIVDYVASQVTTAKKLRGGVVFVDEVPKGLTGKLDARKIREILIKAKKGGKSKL

Calls of active or inactive are those of the source.

Concanavalin-A (Canavalia ensiformis), sequence (P02866 whole entry, looked up): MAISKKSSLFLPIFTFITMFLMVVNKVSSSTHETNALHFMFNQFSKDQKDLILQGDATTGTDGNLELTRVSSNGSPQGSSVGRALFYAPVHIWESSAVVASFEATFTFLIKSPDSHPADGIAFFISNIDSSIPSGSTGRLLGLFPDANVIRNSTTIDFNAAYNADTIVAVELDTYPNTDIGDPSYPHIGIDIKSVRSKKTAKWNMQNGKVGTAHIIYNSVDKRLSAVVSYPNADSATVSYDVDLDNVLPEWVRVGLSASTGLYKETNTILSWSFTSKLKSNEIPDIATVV
Follistatin (Homo sapiens), sequence (P19883 whole entry, looked up): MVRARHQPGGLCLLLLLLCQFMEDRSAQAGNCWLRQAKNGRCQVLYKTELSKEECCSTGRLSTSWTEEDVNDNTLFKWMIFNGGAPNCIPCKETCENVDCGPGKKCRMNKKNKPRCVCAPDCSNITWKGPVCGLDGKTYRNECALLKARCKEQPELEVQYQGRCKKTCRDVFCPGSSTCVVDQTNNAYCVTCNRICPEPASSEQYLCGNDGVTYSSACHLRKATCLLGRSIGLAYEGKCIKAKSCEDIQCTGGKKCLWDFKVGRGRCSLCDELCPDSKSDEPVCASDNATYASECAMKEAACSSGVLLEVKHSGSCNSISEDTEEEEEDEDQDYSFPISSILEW
Albumin (Bos taurus), sequence (P02769 whole entry, looked up): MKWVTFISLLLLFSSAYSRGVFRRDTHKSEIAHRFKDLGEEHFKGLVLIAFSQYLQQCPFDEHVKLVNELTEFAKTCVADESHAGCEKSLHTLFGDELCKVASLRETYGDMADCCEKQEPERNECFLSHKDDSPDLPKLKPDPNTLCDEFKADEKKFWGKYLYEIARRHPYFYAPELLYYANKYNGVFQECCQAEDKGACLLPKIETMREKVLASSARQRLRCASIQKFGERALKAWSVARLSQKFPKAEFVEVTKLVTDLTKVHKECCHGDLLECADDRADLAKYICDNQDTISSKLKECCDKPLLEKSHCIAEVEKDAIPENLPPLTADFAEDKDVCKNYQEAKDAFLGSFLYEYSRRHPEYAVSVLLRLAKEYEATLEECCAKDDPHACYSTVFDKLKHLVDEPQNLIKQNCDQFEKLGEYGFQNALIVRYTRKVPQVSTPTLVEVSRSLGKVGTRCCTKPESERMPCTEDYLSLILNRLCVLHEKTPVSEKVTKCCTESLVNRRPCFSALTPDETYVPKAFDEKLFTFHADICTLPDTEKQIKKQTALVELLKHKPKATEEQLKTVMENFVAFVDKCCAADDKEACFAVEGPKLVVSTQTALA
Fibroblast growth factor 2 (Homo sapiens), sequence (P09038 whole entry, looked up): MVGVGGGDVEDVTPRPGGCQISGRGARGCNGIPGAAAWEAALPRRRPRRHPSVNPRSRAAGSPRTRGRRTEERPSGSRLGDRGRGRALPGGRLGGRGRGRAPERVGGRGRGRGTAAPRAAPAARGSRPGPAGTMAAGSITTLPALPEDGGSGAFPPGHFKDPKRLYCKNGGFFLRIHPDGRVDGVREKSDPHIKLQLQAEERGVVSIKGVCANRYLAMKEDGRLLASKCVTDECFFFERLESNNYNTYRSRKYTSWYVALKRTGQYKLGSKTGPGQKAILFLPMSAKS

`C=CCOC(=O)[C@@H]1[C@H]2C(=O)O[C@H](c3ccccc3)[C@H](c3ccccc3)N2[C@H](c2ccc(OCCOC(=O)[C@H]3C[C@H]4C(=O)N[C@@H](CCCCN(C)C)C(=O)N4[C@H]3c3cccc(OCCO)c3)cc2)[C@@]12C(=O)Nc1ccccc12`: the composite z-score in assay [1] was 0.172; in [3] it was -0.2; in assay [4] it was 0.0018; in assay [5] it was 0.656; in [6], 0.668; in assay [7] it was 0.781. Besides, the composite z-score in assay [8] is 0.846; in assay [9] it was 0.0523; in assay [10] it was 0.682; in assay [11] it was 2.06; in assay [12], -0.246; in [13], 0.0815. Besides, the composite z-score was 0.498 in [14]; 0.519 in assay [15]; 0.382 in assay [16]; -0.0986 in assay [18]; 0.517 in assay [19]. Besides, in assay [2], the composite Z-score is 0.597 (inactive). Moreover, the results for the z-score in [17] and in assay [20] were -0.407 and 0.892 (inactive), respectively.
As for `CN(C)C(=O)[C@]1(CCS(=O)(=O)c2ccccc2)N=C(c2ccc(OCCCO)cc2)O[C@@H]1c1ccccc1CN=[N+]=[N-]`, the composite z-score in assay [1] worked out at 0.955; in assay [3] it was 0.0743; in assay [4], 0.139; in [5], 0.73; in [6], 2.78; in assay [7], 0.766. The composite z-score was 1.3 in assay [8]; -0.109 in assay [9]; 1.17 in assay [10]; 2.64 in assay [11]; 1.26 in [12]; 1.08 in [13]. Besides, the composite z-score is 0.994 in [14]; 0.983 in [15]; 1.45 in assay [16]; -0.421 in [18]; 0.774 in assay [19]. Further, the composite Z-score in [2] is 0.581 (inactive). The z-score in [17] is -0.381; in assay [20], -0.345 (inactive).
For the molecule `C=CC[C@H](O)c1ccc(O)c2ccccc12`, the composite z-score in assay [1] is -0.491; in [3] it was 0.037; in assay [4] it was -0.0904; in assay [5], 0.421; in assay [6], 1.63; in [7], 0.0233. In addition, the composite z-score in assay [8] stood at 1.06; in assay [9], 1.4; in assay [10], 0.79; in assay [11] it was 1.02; in assay [12], 0.604; in assay [13], 0.126. The composite z-score in assay [14] was 0.24; in assay [15] it was 1.4; in assay [16] it was 1.49; in [18], 1.26; in assay [19] it was 0.742. For the same molecule, the composite Z-score in assay [2] is 0.579 (inactive). For the same molecule, the z-score in assay [17] is -0.0561; in [20], -2.47 (inactive).
Consider `CCCC1(C(=O)OC)C=C2C(=C(C(C)C)C(=O)C2C)CN1` (stereo not given), for which the composite z-score in assay [1] was 0.844; in assay [3], -0.0288; in assay [4], 0.0788; in [5] it was 0.0703; in [6], 0.614; in [7], 0.976. In addition, the composite z-score in assay [8] is -1.36; in [9], -0.454; in assay [10], -0.981; in assay [11], 1.76; in assay [12], -1.58; in [13], -0.222. Besides, the composite z-score in assay [14] is -0.727; in assay [15], -0.927; in assay [16] it was -0.434; in [18], -1.1; in assay [19], -0.116. Also, in assay [2], the composite Z-score is 0.382 (inactive). In addition, the z-score in [17] is 0.905; in assay [20], 1.88 (inactive).
Consider `C=CCN1C(=O)[C@]2(O[C@H](CCO)[C@@H]([Si](C)(C)c3ccc(OC)cc3)[C@@H]2C)c2cc(N3C(=O)c4ccccc4Oc4ccccc43)ccc21`, for which the composite z-score in assay [1] is 0.493; in assay [3], -0.0328; in assay [4], -0.125; in assay [5], 0.467; in assay [6], 0.506; in [7], 0.199. The composite z-score in assay [8] was 1.11; in assay [9], -0.175; in assay [10], 0.91; in assay [11], 0.309; in assay [12], 1.14; in [13], 0.215. The composite z-score in [14] worked out at 0.694; in [15] it was 0.157; in assay [16] it was 0.0857; in assay [18], 0.591; in [19], 0.51. For the same molecule, the composite Z-score in assay [2] was -0.0467 (inactive). Also, the values for the z-score in assay [17] and in assay [20] were -1.36 and 0.368 (inactive), respectively.
As for `C[C@]1(C(=O)NC2CC2)c2ccccc2C(=O)N(Cc2cc(F)cc(C(F)(F)F)c2)[C@H]1c1ccc(CO)cc1`, the composite z-score was -0.1 in assay [1]; -0.368 in assay [3]; -0.164 in assay [4]; 0.759 in assay [5]; 2.23 in assay [6]; 0.522 in assay [7]. Also, the composite z-score in assay [8] was -0.0456; in [9], -1.61; in assay [10], -0.0372; in assay [11], 1.26; in assay [12], -0.0534; in assay [13], -0.695. For the same molecule, the composite z-score in [14] was -0.331; in [15], 0.719; in assay [16], -0.785; in assay [18], 0.0495; in [19], -0.692. In assay [2], the composite Z-score was 0.004 (inactive). Also, the results for the z-score in assay [17] and in [20] were -0.057 and 0.851 (inactive), respectively.

The values are drawn from PubChem BioAssay.
